Data reported in PMC7826789 (International Journal of Molecular Sciences, 2021).

system: KDR

Structure (SMILES)	Kinases covered
Cl.O=C(Nc1ccc(Oc2ccc3[nH]c(NC(=O)c4ccco4)nc3c2)cc1)Nc1cc(C(F)(F)F)ccc1F [GW683134A]	KDR
COc1cc2nccc(Nc3ccc(OCc4ccc(NC(C)=O)cc4)cc3)c2cc1OC [GW440135]	KDR
CN1CCN(C(=O)c2ccc(NC(=O)Nc3ccc(N(C)c4ccnc(Nc5ccc(CS(C)(=O)=O)cc5)n4)cc3)cc2)CC1.Cl [GW830263A]	KDR
COC(=O)Nc1nc2ccc(Oc3ccc(NC(=O)Nc4cc(C(F)(F)F)ccc4F)cc3)cc2s1.Cl [GW693917A]	KDR
Nc1ncnc2occ(-c3ccc(NC(=O)Nc4cc(C(F)(F)F)ccc4F)cc3)c12 [GW770249X]	KDR
Cn1ccc2ncnc(Oc3ccc(NC(=O)Nc4ccccc4)cc3)c21 [TPKI-69]	KDR
Cl.O=C(Nc1ccc(Oc2ccc3[nH]c(NC(=O)c4ccccc4)nc3c2)cc1)Nc1cc(C(F)(F)F)ccc1F [GW709042A]	KDR

system: KIT

Structure (SMILES)	Kinases covered
Cl.O=C(Nc1ccc(Oc2ccc3[nH]c(NC(=O)c4ccco4)nc3c2)cc1)Nc1cc(C(F)(F)F)ccc1F [GW683134A]	KIT
CCS(=O)(=O)c1ccc(OC)c(Nc2ncc(-c3cccc(OC)c3)o2)c1 [GW580509X]	KIT
COc1cc2nccc(Nc3ccc(OCc4ccc(NC(C)=O)cc4)cc3)c2cc1OC [GW440135]	KIT
C/C(Nc1ccc(S(N)(=O)=O)cc1)=C1/C(=O)Nc2ccccc21 [GW335962X]	KIT
CCS(=O)(=O)c1ccc(OC)c(Nc2ncc(-c3cccc(F)c3)o2)c1 [GW621970X]	KIT
O=C(Nc1ccccc1)Nc1cccc(Oc2ccc3nccn3n2)c1 [TPKI-39]	KIT
Nc1ncnc2occ(-c3ccc(NC(=O)Nc4cc(C(F)(F)F)ccc4F)cc3)c12 [GW770249X]	KIT
Cn1ccc2ncnc(Oc3ccc(NC(=O)Nc4ccccc4)cc3)c21 [TPKI-69]	KIT
Nc1n[nH]c2ncc(-c3ccccc3)cc12 [SB-517081]	KIT

system: LRRK2

Structure (SMILES)	Kinases covered
CNc1nc(Nc2ccc(C(=O)N3CCOCC3)cc2OC)nc2[nH]cc(Cl)c12 [JH-II-127]	LRRK2
O=C(Nc1cccnc1)c1cc(-c2ccnc(F)c2)ccc1OCc1ccccc1 [GSK2578215]	LRRK2
CNc1nc(Nc2ccc(C(=O)N3CCOCC3)cc2OC)ncc1Cl [HG-10-102-01]	LRRK2
C[C@@H]1CCNC(=O)c2cc3ccc(C(=O)Nc4nc5ccccc5n4CCCN(C)C)cc3n21 [BI00645435]	LRRK2
